IL1B secr inh: qHTS for Inhibitors of Inflammasome Signaling: IL-1-beta AlphaLISA Primary Screen. THP-1 LPS/ATP IL-1B secretion, AlphaLISA, 16 h; active compounds read low. activity change, % at 57.5 µM. 360,000 compounds, 4.7% hits; in the data active = activity change below about -50%; inconclusive = mostly about -30% to -49%; note: % is set by controls: 0 for no effect and ±100 for the full control effect
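THP-1 cells pretreated 1 hr with compounds (up to 57.5 uM final), then stimulated with LPS (250 ng/mL final) plus ATP (1.25 mM final); secreted IL-1B measured by AlphaLISA after 16 hr, decreased signal indicating inhibition.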
HepG2 tox: qHTS for Inhibitors of TGF-b: Cytotox Counterscreen. HepG2 CAGA-GFP viability, ATP luminescence, 18 h. Potency, µM (series often up to 46.1 µM), for inactives: at the highest dose activity change, negative = cytotoxicity, actives largely listed as cytotoxic. 410,000 compounds, 0.76% hits. AID 588856, 2011; note: potency is the fitted concentration of half-maximal effect
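CellTiter-Glo luminescence gave cytotoxicity after 18 hours at 37 degrees C. The cells were HepG2 CAGA-GFP in 1% FBS DMEM, stimulated with 500 pg/mL TGF-beta after compound addition. %Activity was normalised to no-cell wells (complete cell-killing) and DMSO (no toxicity), and curves were fitted and classified.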
DT40 TDP1 no CPT: qHTS for Inhibitors of human tyrosyl-DNA phosphodiesterase 1 (TDP1): qHTS in cells in absence of CPT; DT40 Tdp1-/- hTDP1 cells, no CPT, ATP luminescence, 48 h; Potency, µM (series often up to 46.2 µM), for the others: at the highest dose activity change, negative = growth inhibition, actives largely listed as inhibitors; 420,000 compounds, 15% hits; AID 686978, 2013; note: potency is the fitted concentration of half-maximal effect; % is set by controls: 0 for no effect and ±100 for the full control effect; nearly all actives have a fitted effect of over 55% in size
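DT40 Tdp1-/-;hTDP1 cells, no CPT (DMSO vehicle only), 400 cells/well; compounds pin-transferred; ≥48 hr, 37 °C; CellTiter-Glo 30 min RT dark, luminescence read.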
DT40 TDP1 CPT: qHTS for Inhibitors of human tyrosyl-DNA phosphodiesterase 1 (TDP1): qHTS in cells in presence of CPT. chicken DT40 Tdp1-/-;hTDP1 cells + 20 nM CPT, ATP luminescence, 48 h. Potency, µM (top dose mostly 46.2 µM), without a hit: at the top dose activity change, negative = growth inhibition, hits mostly inhibitors. 420,000 compounds, 12% hits; note: potency is the fitted concentration of half-maximal effect; % is set by controls: 0 for no effect and ±100 for the full control effect; nearly all actives have a fitted effect of over 55% in size
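Cell growth measured by CellTiter-Glo luminescence after a minimum 48 h, 37 C compound exposure with 20 nM CPT in Tdp1-knockout DT40 cells stably expressing hTDP1, seeded 400/well; qHTS titration format.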
TDP1 block: qHTS Assay for Inhibitors of Tyrosyl-DNA Phosphodiesterase (TDP1); Tyrosyl-DNA phosphodiesterase 1 (Homo sapiens), Q9NUW8; recombinant TDP1, AlphaScreen DNA substrate cleavage; Potency, µM (series often up to 130 µM), for the others: at the highest dose activity change, negative = inhibition, usual class: inhibitors; 350,000 compounds, 0.28% hits; AID 485290, 2010; note: potency is the fitted concentration of half-maximal effect; % is set by controls: 0 for no effect and ±100 for the full control effect; nearly all actives have a fitted effect of over 40% in size
Target sequence (Q9NUW8 whole entry, looked up): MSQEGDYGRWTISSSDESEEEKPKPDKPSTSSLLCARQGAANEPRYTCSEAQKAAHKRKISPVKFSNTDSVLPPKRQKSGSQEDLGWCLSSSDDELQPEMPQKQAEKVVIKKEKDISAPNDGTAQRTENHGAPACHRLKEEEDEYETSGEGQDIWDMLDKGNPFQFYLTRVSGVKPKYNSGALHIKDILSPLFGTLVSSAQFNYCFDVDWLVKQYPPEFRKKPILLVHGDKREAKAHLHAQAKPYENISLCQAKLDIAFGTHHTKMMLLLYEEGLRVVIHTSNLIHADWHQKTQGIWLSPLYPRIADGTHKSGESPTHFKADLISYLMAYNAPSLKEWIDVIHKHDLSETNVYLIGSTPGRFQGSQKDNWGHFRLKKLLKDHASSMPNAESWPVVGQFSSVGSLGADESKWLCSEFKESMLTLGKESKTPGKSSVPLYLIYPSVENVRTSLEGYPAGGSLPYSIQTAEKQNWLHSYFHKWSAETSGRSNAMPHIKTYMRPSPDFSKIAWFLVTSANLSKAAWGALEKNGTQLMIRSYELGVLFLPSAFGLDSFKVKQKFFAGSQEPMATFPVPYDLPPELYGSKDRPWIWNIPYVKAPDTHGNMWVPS
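Signal: AlphaScreen proximity between streptavidin donor and anti-FITC acceptor beads on intact substrate. Reaction: Tdp1 1 nM, substrate 15 nM final, 5 min RT after 15 min compound preincubation.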
TGFb SMAD3 inh: qHTS for Inhibitors of TGF-b | HepG2 CAGA-GFP TGF-b/SMAD3 reporter, GFP fluorescence, 18 h; TGF-beta stimulated, 500 pg/mL final | 410,000 compounds, 1.2% hits | Potency, µM (series often up to 46.1 µM), for the others: top-dose activity, negative = inhibition, hits mostly inhibitors; note: potency is the fitted concentration of half-maximal effect; % is set by controls: 0 for no effect and ±100 for the full control effect; nearly all actives have a fitted effect of over 65% in size
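Cell-based qHTS in HEPG2 carrying a CAGA-GFP Smad reporter; compounds added before 500 pg/mL final TGF-beta, 18 h incubation at 37 degrees C, GFP fluorescence quantified per cell by imaging cytometry.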
Starred values were filed as active, the others as inactive; u = inconclusive; x = no result shown; [ ] = remark or other dose. Compounds with a hit are over-represented: about 19% of the library has one in this group of screens. Unless noted, calls come from the whole dose curve; as a rule, active = well fitted curve in the direction sought with a large enough effect; inconclusive = small, poorly fitted or top-dose-only effect, or another doubt; inactive = no such curve, though single readings can be large; an effect the other way counts as inactive or inconclusive.

SMILES | IL1B secr inh | HepG2 tox | DT40 TDP1 no CPT | DT40 TDP1 CPT | TDP1 block | TGFb SMAD3 inh
Cn1c(CNC(=O)CSc2n[nH]c(-c3ccccc3Cl)n2)nc2ccccc21 | x | 0% | -20% | -16% | 3% | 11%
Cc1ccc(C(C(=O)NCC2CCCO2)N(C(=O)c2snc(C(N)=O)c2N)c2ccccc2)o1 (centres undefined) | -5 | 11% | u | -28% | 3% | -7%
O=C(Nc1ccc(F)cc1Cl)C1CCN(C(=O)Nc2ccccc2)CC1 | 4 | -4% | 6% | -9% | 0% | -17%
CCCCSCCCNC(=O)c1ccc(CS(=O)(=O)c2ccc(OC)cc2)o1 | -3 | 0% | u | 18µM* | x | 8%
CC(C)(C)OC(=O)N1CCC(c2c(C(=O)NC3CCCCC3)cnn2-c2ccc(F)cc2F)CC1 | x | -1% | u | 21µM* | 5% | -29%
C/C(=N\NC(=O)c1c(C)nc2ccccn12)c1ccc(C(C)(C)C)cc1 | -1 | -26% | 12µM* | 18µM* | 13% | 5%
CCOC(=O)N1CCN(CC(=O)c2c[nH]c3ccc(F)cc23)CC1 | x | x | x | x | 2% | x
CC(C)C(=O)Nc1cccc(-c2nc3ccccc3o2)c1 | 0 | -32% | u | -17% | 0% | u
COc1ccc(CNc2ncnc3cc(Cl)ccc23)cc1 | 56 | -26% | 13µM* | 15µM* | 0% | -28%
COC(=O)C(C)NC(=S)N1CCN(c2c(F)cc3c(=O)c(C(=O)O)cn(C4CC4)c3c2OC)CC1C (centres undefined) | 30 | 30% | -28% | u | 8% | -9%
COC(=O)[C@@]1(Sc2ccc(C)cc2)CC(=O)N(c2ccc(Cl)cc2)[C@@H]1c1ccccc1 | 18 | x | 21µM* | u | x | x
CCOC(=O)C1CCN(C2CC(=O)N(c3cccc(Cl)c3)C2=O)CC1 (centres undefined) | -8 | -1% | -4% | 0% | 2% | -1%
CN(C)c1ccc(/C=C/c2ccnc3ccc(F)cc23)cc1 | x | -31% | 14µM* | 13µM* | x | -3%
O=C(CCCn1c(=O)c2sccc2n(Cc2ccc(F)cc2Cl)c1=O)NCc1ccc2c(c1)OCO2 | x | 13% | -30% | -4% | -2% | 5%
O=C(COc1ccccc1N1C(=O)C2C3C=CC(C3)C2C1=O)c1ccccc1 (centres undefined) | -18 | 3% | -5% | -7% | -3% | 10%
CC(=O)Nc1nonc1-c1nnc(SCc2ccc(F)cc2Cl)n1C | x | 1% | 15µM* | u | 5% | -1%
CCc1ccc(Nc2sc(C(=O)c3ccc(F)cc3)c(N)c2S(=O)(=O)c2ccccc2)cc1 | x | -26% | u | u | 0% | -27%
O=C(Nc1ccc(N=Nc2ccccc2)cc1)c1ccc(Cl)cc1Cl | -25 | -4% | u | u | 3% | 0%
O=S(=O)(c1ccc(Cl)cc1)N1CCN(c2nc(-c3ccccc3)nc3ccccc23)CC1 | x | -3% | 10µM* | u | 1% | 11%
CCOc1ccc(CNC(=O)c2sc3nc(C)cc(C)c3c2-n2cccc2)cc1 | x | -6% | u | u | 9% | -28%
COC(=O)C1=C(C)NC(=O)NC1c1cn(-c2ccccc2)nc1-c1ccc(OC)c(Br)c1 (centres undefined) | x | -14% | u | -25% | x | -4%
O=C(C=C1SCCS1)/C=C/c1ccco1 | -92* | -56% | u | u | x | -5%
CCOc1cc2[nH]c(=O)n(CCCCC(=O)N3CCN(c4ccc(OC)cc4)CC3)c(=O)c2cc1OCC | x | 5% | 9.2µM* | 16µM* | -3% | 14%
CN(C)C(=O)CSc1nnc(Cc2ccccc2)n1CC1CCCO1 (centres undefined) | 7 | 11% | -18% | 0% | 0% | 29%
COc1ccc(Nc2nnc(-c3ccc(C)c(S(=O)(=O)NCCO)c3)c3ccccc23)cc1C(N)=O | x | 4% | -4% | 5% | 0%[12.3 µM] | 14%
SMILES | IL1B secr inh | HepG2 tox | DT40 TDP1 no CPT | DT40 TDP1 CPT | TDP1 block | TGFb SMAD3 inh
O=C(COc1ccc(F)cc1Br)N1CCN(S(=O)(=O)/C=C/c2ccccc2)CC1 | -50* | 30% | u | u | 0% | -8%
CC(Nc1cccc([N+](=O)[O-])c1)C(=O)Nc1ccc(S(=O)(=O)N2CCCC2)cc1 (centres undefined) | u | -19% | 15µM* | 15µM* | 2% | u
CN(C)c1ccc(-c2ccnc3c2CC(C)(C(=O)NCCc2ccccc2)O3)cc1 (centres undefined) | -18 | -12% | u | 29µM* | x | 63%
O=C(NNC(=O)c1ccccc1F)c1ccc(-c2ccccc2Cl)o1 | -52* | -8% | u | 3% | x | -9%
CCOc1cc(/C=C\[N+](=O)[O-])ccc1OCC(=O)N1CCOCC1 | -107* | -16% | 2.3µM* | 2.6µM* | 3% | u
CCOc1ccc(NC(=O)CN(C)C(=O)c2ccccc2Cc2ccccc2)cc1OCC | 1 | -6% | 9.2µM* | 15µM* | 3% | 2%
CN(C)S(=O)(=O)Oc1cccc(C(=O)Nc2cccc(Cl)c2)c1 | -56* | -25% | 18µM* | 15µM* | -2% | -5%
CCc1ccc(-c2cn3c(n2)sc2cc(C(=O)NCCCc4ccccc4)ccc23)cc1 | x | 0% | -2% | -22% | 4% | -16%
COc1cc(OC)c(NC(=O)N2CCc3c(sc4c3CCCC4)C2c2ccccc2)cc1Cl (centres undefined) | x | -6% | 21µM* | u | 1% | 0%
COc1cccc2cc(C(=O)NCc3ccco3)c(=Nc3ccc(C(=O)O)cc3)oc12 | -85* | -3% | 16µM* | u | -7% | -14%
CCc1ccc(NC(=O)c2ccc(OC)c([N+](=O)[O-])c2)cc1 | -8 | -1% | 1% | 3% | 0% | 4%
Cc1cc(C)cc(N2CCn3c2nc2c3c(=O)n(C/C=C/c3ccccc3)c(=O)n2C)c1 | x | 1% | -6% | -3% | 8% | 2%
Cc1cc(F)c(F)c(C(=O)N2C(C)CCCC2C)c1Cl (centres undefined) | 48 | -7% | u | u | 5% | 4%
COc1ccc(-c2coc3c(C(=O)NCC4CCOCC4)cccc23)c(C)c1 | -22 | -11% | 10µM* | 10µM* | x | 22%

High-throughput results: PubChem, National Center for Advancing Translational Sciences (NCATS)
